The values that follow come from PubChem BioAssay AID1626 (SRMLSC, 2009).

Structures are written as SMILES. Several values for one entry are separate records, joined by “and”; a condition that tells them apart may be missing. Equal entries are not always repeated. Screen size: about 220,000 compounds; about 2,000 (0.91%) were called active. Inconclusive results (about 2%) are left out. The list is a sample of the results. Entries with a potency or affinity are not part of this list. A number with no mark means an inactive call. Rule as the data show it: inconclusive = inhibition above about 80% without an active follow-up result; inactive = below that; test concentration not stated here.

As a reminder, the inhibition is the change of the read-out against control, counted positive when it falls.

The assay is described as follows: M. tuberculosis H37Rv growth inhibitors, H37Rv strain (AID 1626).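 Also: bacteria incubated seven days before Alamar blue readout; 0% = bacteria only wells and 100% = bacteria with antibiotic wells.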 The conditions noted are these: active compounds read high, concentration not given here.
As to `CCOc1ccc(NC(=O)N2CCN(S(C)(=O)=O)CC2)cc1`, the inhibition was -3.68%. With `COc1ccc(-n2cnc3c(sc4nccc(N(C)C)c43)c2=O)cc1` the figure was 10.5%; with `CN(C)c1ccc(C=C2C(=O)OC(C)(C)OC2=O)cc1`, -0.63%; with `COc1ccc(C=C2C(=O)OC(C)(C)OC2=O)cc1OC`, -16.1%. `COC(=O)CN(c1ccccc1)S(=O)(=O)c1cc(Br)ccc1OC`: the inhibition is 5.26%. With `CCOC(=O)Cc1csc(NC(=O)c2cc3c(s2)CCCC3)n1` the figure was 6.6%; with `CCOC(=O)Cc1csc(NC(=O)c2ccc(C)cc2)n1`, -1.68%. Regarding `CSc1ccc(/C=C/C(=O)Nc2ccccc2)cc1`, the inhibition is 33.9%. Under `Cc1ccc(/C=C/C(=O)c2ccc(O)cc2)cc1` stands 11.5%; under `CCOC(=O)Nc1ccc(C(=O)/C=C/c2ccccc2)cc1`, 10.2%. For the compound `CCOc1ccc(C(=O)/C=C/c2ccc(SC)cc2)cc1`, the inhibition is -1.12%.

On to `COc1ccccc1/C=C/C(=O)c1ccc(NC(C)=O)cc1`, for which the inhibition is 94.1%. With `CSc1ccc(/C=C/C(=O)c2ccc(NC(=O)C(C)C)cc2)cc1` the figure was 75.2%.

Take `O=C(Nc1nnc(CC2=CCCCC2)s1)Nc1ccccc1F`: the inhibition is -2.47%. As to `Cc1nnc2c3ccccc3c(-c3ccccc3)nn12`, the inhibition is 5.99%. With `CCCC(=O)c1c[nH]c(C(=O)NCc2ccco2)c1`, the inhibition was -9.43%.

In the case of `Cc1ccc(Cn2cc(/C=N/NC(=O)Cc3nnc(NC(=O)c4ccc(C)cc4)s3)c3ccccc32)cc1`, the inhibition was 7.8%.

Turning to `O=C(CCNC(=O)c1ccco1)NCc1ccccc1`, the inhibition was 0.15%.

Consider `COc1ccc(N2CCN(c3nc(NCCc4ccc(OC)c(OC)c4)nc(OC)n3)CC2)cc1`, for which the inhibition is 34.2%. Take `COc1ccc(CCNc2nc(N3CCOCC3)nc(N3CCOCC3)n2)cc1OC`: the inhibition was 8.14%.

In the case of `CC(C)CCN1CCN(Cc2ccc(C#CC(C)(C)O)s2)CC1CCO` (stereo not drawn), the inhibition is 9.71%.

`CC(=O)c1ccc(-c2ccc(C(=O)N3CCCc4ccccc43)o2)cc1`: the inhibition was 17.9%. For `CSc1sc(-c2ccnc(=S)[nH]2)c(-c2ccccc2)c1C#N`, the inhibition is -4.19%. With `COC(=O)Nc1ccc(Oc2ccccc2)cc1`, the inhibition is -4.37%. With `COc1ccccc1NC(=O)CSCc1nc2ccccc2[nH]1`, the inhibition is -0.98%. `Cc1ccc(C(=O)NCc2ccccc2)cc1Br`: the inhibition was -8.73%. Regarding `O=C(CSCc1nc2ccccc2[nH]1)Nc1ccccc1`, the inhibition is 0.99%. Regarding `CCOC(=O)N1CCN(CCC(=O)Nc2ccc(Br)cc2)CC1`, the inhibition is -16.8%. With `O=C(CNCc1ccccc1)Nc1ccc(F)cc1` the figure was -5.31%.

Take `Cc1ccc(NC(=O)CNCc2ccccc2)c(Br)c1`: the inhibition is -0.29%. With `CCOC(=O)N1CCN(CCC(=O)Nc2cccc(Br)c2)CC1`, the inhibition is -0.92% and -12.2%.

With `CCc1cccc(NC(=S)N(CCCN2CCOCC2)C(C)c2cc3cccc(OC)c3o2)c1` (stereo not drawn), the inhibition was -11.9%. With `COc1ccc(CNC(=O)CCSCc2cccc(Cl)c2)c(OC)c1`, the inhibition is -4.73%. Under `O=C(Nc1nc(-c2ccc(S(=O)(=O)N3CCCC3)cc2)cs1)c1ccco1` stands 7.57%. `COCCOCCn1c(/C=C/c2ccccc2)nc2ccccc21`: the inhibition was 11%. Regarding `O=S(=O)(NCc1ccccc1)c1ccccc1Br`, the inhibition is 4.19%. Consider `CCN(CC)S(=O)(=O)c1ccc2c(c1)nc(CCC(=O)Nc1ccccc1Cc1ccccc1)n2CC`, for which the inhibition is -0.79%. As to `COc1ccc(/C=C2\SC(=S)NC2=O)cc1OS(=O)(=O)c1ccc(NC(C)=O)cc1`, the inhibition is -3.97%. With `Cc1ccccc1N(CC(=O)Nc1ccccc1C(=O)O)S(C)(=O)=O` the figure was -1.04%; with `CCN(CC)c1nc(-c2nn[nH]n2)nc(N(CC)CC)n1`, -3.01%; with `CCOC(=O)C(=O)Nc1ccc(Oc2ccccc2)cc1`, -13.3%. For the compound `O=C(O)/C=C\C(=O)Nc1ccc(Oc2ccccc2)cc1`, the inhibition is -4.64%. Under `CC(C)(C)NC(=O)C1CC(=O)OC12CCOC(C)(C)C2` (stereo not drawn) stands 0.06%; under `COC(=O)CN(c1ccccc1)S(=O)(=O)c1ccc(F)cc1`, -4.89%. Take `O=[N+]([O-])C(=c1ccc2c(c1)N1C3=C(CCCC3)CC3CCCCC31N=2)[N+](=O)[O-]` (stereo not drawn): the inhibition was -8.62%. On to `O=C(CSCC(=O)NC1CC1)Nc1ccccc1`, for which the inhibition is -9.05%.

Regarding `CC(=O)c1ccc(NC(=O)CSCCO)cc1`, the inhibition is -4.48%. Under `CC(=O)c1ccc(NC(=O)CSC(C)C)cc1` stands 0.93%; under `O=C(CSCC(=O)NC1CCCC1)Nc1ccccc1`, 6.01%. Turning to `CC(=O)Nc1ccc(S(=O)(=O)N2CCN(C(C)CCc3ccccc3)CC2)cc1` (stereo not drawn), the inhibition was -9.9%.

As for `CCc1ccc(OCCCC(=O)O)c(Br)c1`, the inhibition was -8.18%.

With `COC(=O)c1ccc(COc2ccc3c4c(c(=O)oc3c2)CCC4)o1`, the inhibition is -7.47%. Take `Cc1cc(C)n2nc(SCC(=O)N/N=C/c3cccc(Br)c3)nc2n1`: the inhibition was -4.74%. Regarding `O=C(NC1(C(F)(F)F)C(=O)Nc2c1c(=O)[nH]c(=O)n2Cc1ccco1)C1CC1` (stereo not drawn), the inhibition is 1%. Under `C=CCNC(=O)CSc1nnc(-c2ccccc2Cl)n1-c1c(C)n(C)n(-c2ccccc2)c1=O` stands -3.15%. Take `COc1ccc(CCNC(=O)CSc2cn(Cc3cccc(C)c3)c3ccccc23)cc1OC`: the inhibition is 4.76%. Under `CCc1nc2c(c(=O)[nH]1)C1(CCCC1)Cc1ccccc1-2` stands 12.8%; under `O=c1[nH]c(CN(CCO)CCO)nc2c1C1(CCCCC1)Cc1ccccc1-2`, 8.33%. On to `O=c1[nH]c(NCCO)nc2c1C1(CCCC1)Cc1ccccc1-2`, for which the inhibition is -4.7%. With `O=c1[nH]c(NCCO)nc2c1C1(CCCCC1)Cc1ccccc1-2` the figure was -9.4%. As for `Cc1cc2c(C)nc3ccccc3c2o1`, the inhibition is -3.45%.

As for `COc1cccc2c3c(c(C)nc12)CC(C)O3` (stereo not drawn), the inhibition was -3.67%. As to `Cc1cc(C(=O)NNC(=O)CCCCC(=O)NNC(=O)c2cc(C)[nH]n2)n[nH]1`, the inhibition was 1.69%.
